According to PubChem BioAssay AID1159580 (chemical genetic matrix, 2015):
Values joined by “and” are separate entries in the source; they are usually repeats but may differ in a detail not shown here. Equal entries are not always repeated. Hit rate of the full screen: of about 5,500 compounds, about 2,000 (36%) were called active. About 18% were inconclusive and are not listed. Rule as the data show it: active = normalized growth mostly below about 0.91 (no sharp cut-off); inconclusive = no clear call, values can overlap the other calls; inactive = mostly above about 0.92. Some of the results follow.

Experiment: chemical genetic growth profiling, strain panel (AID 1159580);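 also: tested at 20 µM; growth read once vehicle control cultures reached saturation at 30 °C; 1 = growth at the plate median or of vehicle wells; lower values mean less growth of the strain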
Conditions: growth OD

Measured: normalized growth

NCCCC(=O)O
inactive: S. cerevisiae deletion strains, locus YAL013W, strain DEP1, stronger effect = lower value 1 and 0.982 | S. cerevisiae deletion strains, locus YAL040C, strain CLN3, stronger effect = lower value 0.965 | S. cerevisiae deletion strains, locus YBR021W, strain FUR4, stronger effect = lower value 1.01 | S. cerevisiae deletion strains, locus YBR229C, strain ROT2, stronger effect = lower value 1.01 | S. cerevisiae deletion strains, locus YCL029C, strain bik1, stronger effect = lower value 1.04 | S. cerevisiae deletion strains, locus YDL035C, strain GPR1, stronger effect = lower value 1.01 | S. cerevisiae deletion strains, locus YDL074C, strain BRE1, stronger effect = lower value 1.01 | S. cerevisiae deletion strains, locus YDL101C, strain DUN1, stronger effect = lower value 1.01 | S. cerevisiae deletion strains, locus YDL134C, strain PPH21, stronger effect = lower value 1.01 | S. cerevisiae deletion strains, locus YDL185W, strain tfp1, stronger effect = lower value 1.01 | S. cerevisiae deletion strains, locus YDL192W, strain arf1, stronger effect = lower value 1.02 | S. cerevisiae deletion strains, locus YDR101C, strain arx1, stronger effect = lower value 1.03 | S. cerevisiae deletion strains, locus YDR150W, strain NUM1, stronger effect = lower value 1.01 | S. cerevisiae deletion strains, locus YDR162C, strain NBP2, stronger effect = lower value 1 | S. cerevisiae deletion strains, locus YDR318W, strain mcm21, stronger effect = lower value 1.02 | S. cerevisiae deletion strains, locus YDR363W, strain ESC2, stronger effect = lower value 1.02 | S. cerevisiae deletion strains, locus YDR388W, stronger effect = lower value 1.02 | S. cerevisiae deletion strains, locus YDR502C, strain sam2, stronger effect = lower value 1.03 | S. cerevisiae deletion strains, locus YEL061C, strain CIN8, stronger effect = lower value 1 | S. cerevisiae deletion strains, locus YER002W, strain NOP16, stronger effect = lower value 0.993 | S. cerevisiae deletion strains, locus YER110C, stronger effect = lower value 1.04 | S. cerevisiae deletion strains, locus YER155C, strain BEM2, stronger effect = lower value 1.01 | S. cerevisiae deletion strains, locus YER167W, strain BCK2, stronger effect = lower value 1.01 | S. cerevisiae deletion strains, locus YGL078C, strain dbp3, stronger effect = lower value 1.03 | S. cerevisiae deletion strains, locus YGL086W, strain mad1, stronger effect = lower value 1.02 | S. cerevisiae deletion strains, locus YGL248W, strain PDE1, stronger effect = lower value 1.01 | S. cerevisiae deletion strains, locus YGR078C, strain PAC10, stronger effect = lower value 1.01 | S. cerevisiae deletion strains, locus YGR135W, strain pre9, stronger effect = lower value 1.04 | S. cerevisiae deletion strains, locus YGR229C, strain SMI1, stronger effect = lower value 1.03 and 0.998 | S. cerevisiae deletion strains, locus YGR252W, strain gcn5, stronger effect = lower value 1.07 | S. cerevisiae deletion strains, locus YHR030C, strain SLT2, stronger effect = lower value 1.01 | S. cerevisiae deletion strains, locus YHR079C, strain IRE1 (second series), stronger effect = lower value 1.02 | S. cerevisiae deletion strains, locus YHR079C, strain IRE1, stronger effect = lower value 0.994 | S. cerevisiae deletion strains, locus YHR094C, strain hxt1, stronger effect = lower value 1.02 | S. cerevisiae deletion strains, locus YHR129C, strain ARP1, stronger effect = lower value 1 | S. cerevisiae deletion strains, locus YHR200W, strain rpn10, stronger effect = lower value 1.02 | S. cerevisiae deletion strains, locus YIL066C, strain RNR3, stronger effect = lower value 1.01 | S. cerevisiae deletion strains, locus YIL073C, strain SPO22, stronger effect = lower value 1.06 | S. cerevisiae deletion strains, locus YIL125W, strain kgd1, stronger effect = lower value 1.02 | S. cerevisiae deletion strains, locus YIR030C, strain dcg1, stronger effect = lower value 1.04 | S. cerevisiae deletion strains, locus YJL095W, strain BCK1, stronger effect = lower value 1.01 and 0.999 | S. cerevisiae deletion strains, locus YJL134W, strain LCB3, stronger effect = lower value 1.01 | S. cerevisiae deletion strains, locus YJL168C, strain set2, stronger effect = lower value 1.03 | S. cerevisiae deletion strains, locus YJL187C, strain SWE1 (second series), stronger effect = lower value 1.01 | S. cerevisiae deletion strains, locus YJR043C, strain POL32, stronger effect = lower value 1 | S. cerevisiae deletion strains, locus YJR066W, strain TOR1, stronger effect = lower value 0.949 | S. cerevisiae deletion strains, locus YJR075W, strain HOC1, stronger effect = lower value 1.01 | S. cerevisiae deletion strains, locus YKL009W, strain mrt4, stronger effect = lower value 0.999 | S. cerevisiae deletion strains, locus YKL068W, stronger effect = lower value 1.01 | S. cerevisiae deletion strains, locus YKL085W, strain MDH1 (second series), stronger effect = lower value 1 | S. cerevisiae deletion strains, locus YKL085W, strain MDH1, stronger effect = lower value 1 | S. cerevisiae deletion strains, locus YKL190W, strain CNB1, stronger effect = lower value 1 | S. cerevisiae deletion strains, locus YKR001C, strain vps1, stronger effect = lower value 1.03 | S. cerevisiae deletion strains, locus YLR039C, strain RIC1, stronger effect = lower value 0.999 | S. cerevisiae deletion strains, locus YLR058C, strain SHM2, stronger effect = lower value 1.01 | S. cerevisiae deletion strains, locus YLR102C, strain apc9, stronger effect = lower value 1.03 | S. cerevisiae deletion strains, locus YLR113W, strain HOG1, stronger effect = lower value 0.996 | S. cerevisiae deletion strains, locus YLR262C, strain YPT6, stronger effect = lower value 1 | S. cerevisiae deletion strains, locus YLR268W, strain sec22, stronger effect = lower value 1.03 | S. cerevisiae deletion strains, locus YLR330W, strain CHS5, stronger effect = lower value 1 | S. cerevisiae deletion strains, locus YLR342W, strain FKS1 (second series), stronger effect = lower value 0.994 | S. cerevisiae deletion strains, locus YLR371W, strain rom2, stronger effect = lower value 1.03 | S. cerevisiae deletion strains, locus YLR418C, strain cdc73, stronger effect = lower value 1.08 | S. cerevisiae deletion strains, locus YML016C, strain PPZ1, stronger effect = lower value 1.01 | S. cerevisiae deletion strains, locus YML032C, strain rad52, stronger effect = lower value 1.04 | S. cerevisiae deletion strains, locus YML124C, strain tub3, stronger effect = lower value 1.03 | S. cerevisiae deletion strains, locus YMR078C, strain ctf18, stronger effect = lower value 1.03 | S. cerevisiae deletion strains, locus YMR223W, strain ubp8, stronger effect = lower value 1.02 | S. cerevisiae deletion strains, locus YMR263W, strain SAP30, stronger effect = lower value 1.01 | S. cerevisiae deletion strains, locus YMR307W, strain GAS1, stronger effect = lower value 1.02 | S. cerevisiae deletion strains, locus YNL067W, strain RPL9B, stronger effect = lower value 1.01 | S. cerevisiae deletion strains, locus YNL128W, strain TEP1, stronger effect = lower value 1.02 and 0.979 | S. cerevisiae deletion strains, locus YNL153C, strain GIM3, stronger effect = lower value 1.01 | S. cerevisiae deletion strains, locus YNL175C, strain NOP13, stronger effect = lower value 0.995 | S. cerevisiae deletion strains, locus YNL183C, strain NPR1, stronger effect = lower value 0.918 | S. cerevisiae deletion strains, locus YNL197C, strain WHI3, stronger effect = lower value 0.975 | S. cerevisiae deletion strains, locus YNL224C, strain SQS1, stronger effect = lower value 1.02 | S. cerevisiae deletion strains, locus YNL233W, strain BNI4, stronger effect = lower value 1 | S. cerevisiae deletion strains, locus YNL250W, strain rad50, stronger effect = lower value 1.03 | S. cerevisiae deletion strains, locus YNL271C, strain bni1, stronger effect = lower value 1.03 | S. cerevisiae deletion strains, locus YNL298W, strain CLA4, stronger effect = lower value 1.05 | S. cerevisiae deletion strains, locus YNL307C, strain MCK1, stronger effect = lower value 1.03 | S. cerevisiae deletion strains, locus YNL322C, strain KRE1, stronger effect = lower value 1.01 and 0.99 | S. cerevisiae deletion strains, locus YNR052C, strain pop2, stronger effect = lower value 1.02 | S. cerevisiae deletion strains, locus YOL006C, strain TOP1, stronger effect = lower value 1.03 | S. cerevisiae deletion strains, locus YOL012C, strain htz1 1.29 | S. cerevisiae deletion strains, locus YOL147C, strain pex11, stronger effect = lower value 1.04 | S. cerevisiae deletion strains, locus YOR061W, strain CKA2, stronger effect = lower value 1.01 | S. cerevisiae deletion strains, locus YOR069W, strain VPS5, stronger effect = lower value 1 | S. cerevisiae deletion strains, locus YOR083W, strain WHI5 (second series), stronger effect = lower value 0.99 | S. cerevisiae deletion strains, locus YOR136W, strain idh2, stronger effect = lower value 1.02 | S. cerevisiae deletion strains, locus YOR144C, strain elg1, stronger effect = lower value 1.03 | S. cerevisiae deletion strains, locus YOR184W, strain ser1, stronger effect = lower value 1.03 | S. cerevisiae deletion strains, locus YOR231W, strain MKK1, stronger effect = lower value 1 | S. cerevisiae deletion strains, locus YOR316C, strain cot1, stronger effect = lower value 1.03 | S. cerevisiae deletion strains, locus YPL055C, strain LGE1, stronger effect = lower value 1.03 | S. cerevisiae deletion strains, locus YPL241C, strain CIN2, stronger effect = lower value 0.999 | S. cerevisiae deletion strains, locus YPL256C, strain CLN2, stronger effect = lower value 0.985 | S. cerevisiae deletion strains, locus YPR119W, strain clb2, stronger effect = lower value 1.02 | S. cerevisiae deletion strains, locus YPR141C, strain kar3, stronger effect = lower value 1.02 | S. cerevisiae deletion strains, locus YPR163C, strain tif3, stronger effect = lower value 1.04 | S. cerevisiae deletion strains, locus YPR167C, strain met16, stronger effect = lower value 1.02 | S. cerevisiae deletion strains, strain wtn01, stronger effect = lower value 1.03 | S. cerevisiae strains, strain wild type, stronger effect = lower value 1.01
